# Laboratory results reported in PubChem BioAssay (NCATS).
# Results filed as inconclusive are left out. A call without a number means that no potency is given here. Active and inactive are the calls of the source. Calls follow the shape of the dose curve; as a rule, active = well fitted inhibition curve with a large enough effect; inconclusive = small, poorly fitted or top-dose-only effect; inactive = no such curve, though single readings can be large or run the other way.
# System: Zika virus NS2B-NS3 protease (unlinked)
# Assay: Optimization of GU AMC qHTS for Zika virus inhibitors: Unlinked NS2B-NS3 protease assay (AID 1347151); also: nearly all actives have a fitted effect of over 80% in size
# Conditions: recombinant ZIKV NS2B-NS3 protease, fluorogenic AMC substrate; series mostly up to 52.5 µM
# From the text: Avindra Nath, Ph.D., National Institute of Neurological Disorders and Stroke (NINDS), Bethesda, MD
# Radhakrishnan Padmanabhan, Ph.D., Georgetown University (GU), Washington D.C.
# Zika Virus causes congenital defects, including microcephaly and is associated with Guillain-Barre syndrome, eningoencephalitis and myelitis in infected adult. […] Using a target-based approach, we hope to establish a screening paradigm to uncover novel, cell-active NS2B-NS3 protease (Zika Virus) specific inhibitors from NCATS' collection of small molecules using qHTS.
# Early Translation Branch (ETB)
# National Center for Advancing Translational Sciences (NCATS), Rockville, MD
# National Institute of Health (NIH), Bethesda, Maryland
# Padmanabhan lab provided the NS2B hydrophilic domain and NS3 protease domain in a noncovalent complex used for the unlinked assay. Control compound aprotinin is obtained from Thermo Scientific (#78432; Waltham, Massachusetts). NS2B-NS3 AMC substrate (Bz-Nle-Lys-Arg-Arg-AMC; Nle-KRR-AMC) purchased from Bachem (#I-1995; Torrance, CA). Ac-VKTGKR-AMC purchased from Genscript or Bachem, Ac-FAAGKR-AMC purchased from Genscript, Ac-GLVKRR-AMC purchased from Genscript, Ac-LKKR-AMC purchased from Genscript.
# GU AMC unlinked NS2B-NS3 protease qHTS protocol:
# Briefly, 3 microL of Zika virus unlinked NS2B-NS3 protease (25 nM for linked final concentration), in assay buffer (10 mM Tris-HCl pH 8.0 with 0.01% Tween 20) was dispensed into a 1,536-well solid-bottom black plate (Greiner Bio One, Monroe, NC). Twenty-three nL of compounds (final concentration range 7.28 nM to 114 microM) or control Aprotinin (final concentration range 3.47 nM to 114 microM) were transferred via Wako Pin-tool (Wako Automation, Richmond, VA). […] Plates were then read immediately on a ViewLux High-throughput CCD imager (PerkinElmer, Waltham, MA) equipped with standard UV fluorescence optics (340(30) nm excitation, 450(20) nm emission) then incubated (room temperature, protected from light) for 15 minutes (~20% conversion). The change in fluorescence intensity over the 15-minute reaction period was normalized against no-inhibitor and no-enzyme controls and the resulting percent inhibition data were fitted to a 4-parameter Hill equation. Aprotinin was used as the intraplate control.
# Potency is read from the fitted curve at half-maximal effect.
row,SMILES,Potency
1,Brc1cc2c(cc1[C@H]1Nc3ccccc3[C@H]3C=CC[C@H]31)OCO2,inactive
2,N=c1ccn2c(n1)O[C@H]1[C@H](O)[C@@H](CO)O[C@H]12,inactive
3,N[C@H](CCCP(=O)(O)O)C(=O)O,inactive
4,O=[N+]([O-])c1ccc2c(c1)S(=O)(=O)C=C2,inactive
5,S=c1[nH]c(-c2ccccc2)cn1-c1ccccc1,26.7 µM (active)
6,CC12C(=O)OC(=O)C1(C)C1CCC2O1 (stereo not given),inactive
7,O=C(/C=C/c1ccc(O)c(O)c1)OCCc1ccccc1,6.7 µM (active)
8,CC[C@H]1OC(=O)[C@H](C)C(O[C@H]2C[C@@](C)(OC)[C@@H](O)[C@H](C)O2)[C@H](C)[C@@H](OC2O[C@H](C)C[C@H](N(C)C)[C@H]2O)[C@](C)(O)C[C@@H](C)CN(C)[C@H](C)[C@@H](O)[C@]1(C)O (stereo not given in full),inactive
9,CSc1ccccc1N1CCN(CCCCCC(=O)NC2CCCc3ccccc32)CC1 (stereo not given),inactive
10,CCCC(CCC)C(=O)OC1CC2CCC(C1)[N+]2(C)C (stereo not given),inactive
11,Fc1ccc(C(OCCCc2cnc[nH]2)c2ccc(F)cc2)cc1,inactive
12,CN1CC(=O)N/C1=N/C(=O)Nc1cccc(Cl)c1,inactive
13,Cc1ccc(S(=O)(=O)/C=C/C#N)cc1,inactive
14,CNc1ncnc2c1ncn2[C@@H]1O[C@H](CO)[C@@H](O)[C@H]1O,inactive
15,CN1[C@@H](CC(=O)c2ccccc2)CCC[C@H]1C[C@H](O)c1ccccc1,inactive
16,COc1cccc(C(=O)NCCN2CCN(c3ccc(Cl)cc3)CC2)c1,inactive
17,O=[N+]([O-])c1ccc(CNc2nc(NCc3cccc(C(F)(F)F)c3)nc3nc[nH]c23)cc1,inactive
18,CC(C)CC(NP(=O)(O)O[C@@H]1O[C@@H](C)[C@H](O)[C@@H](O)[C@H]1O)C(=O)NC(Cc1c[nH]c2ccccc12)C(=O)O (stereo not given in full),inactive
19,CCCCCCCC/C=C\CCCCCCCC(=O)NCCO,inactive
20,Clc1ccc(N2CCN(Cc3c[nH]c4ncccc34)CC2)cc1,inactive

row,SMILES,Potency
1,N#C/C(=C\c1ccc(O)c(O)c1)C(=O)c1ccc(O)c(O)c1,1.19 µM (active)
2,O=Nc1ccc2oc(=O)ccc2c1,inactive
3,C[N+]1(C)C2CC(OC(=O)[C@H](CO)c3ccccc3)CC1C1OC12 (stereo not given in full),inactive
4,CCCCCCCCCCCCCCCCCC(=O)OC(CC(=O)O)C[N+](C)(C)C (stereo not given),inactive
5,COc1ccc2c(c1)CCC1C2CC[C@@]2(C)C1CC[C@@H]2NCCCCCCN1C(=O)CCC1=O (stereo not given in full),inactive
6,Oc1cc2c(cc1O)CN(C(=S)NCCc1ccc(Cl)cc1)CCC2,23.8 µM (active)
7,CS(=O)(=O)c1ccc(-n2nc(C(F)(F)F)cc2-c2ccc(F)cc2)cc1,inactive
8,CCN(CC)CCCCNc1ncc2cc(-c3c(Cl)cccc3Cl)c(NC(=O)NC(C)(C)C)nc2n1,2.99 µM (active)
9,O=C(c1ccc(OCCCc2cnc[nH]2)cc1)C1CC1,inactive
10,Cn1cc(C2=C(c3ccc(Cl)cc3Cl)C(=O)NC2=O)c2ccccc21,inactive
11,Cc1cn([C@H]2CC(N=[N+]=[N-])[C@@H](CO)O2)c(=O)[nH]c1=O (stereo not given in full),inactive
12,NCCCCCCCCCCN,inactive
13,O=C(CCCCCN1CCN(c2ccccc2-c2ccccc2)CC1)NC1CCCc2ccccc21 (stereo not given),23.8 µM (active)
14,NC(CCCP(=O)(O)O)C(=O)O (stereo not given),inactive
15,CO/N=C(\C(=O)N[C@@H]1C(=O)N2C(C(=O)O)=C(COC(C)=O)CS[C@H]12)c1csc(N)n1,inactive
16,Cc1ccc(O)c(N=Nc2ccccc2)n1,inactive
17,CCCCCCCCCCCCCCCC(=O)OC(CC(=O)O)C[N+](C)(C)C (stereo not given),inactive
18,CN1CCc2cc(NC(=O)Nc3cccnc3)ccc21,inactive
19,CO[C@H]1O[C@@H]2O[C@]3(C)CC[C@@H]4[C@@H](C)CC[C@H]([C@H]1C)[C@]24OO3,inactive
20,O=S(=O)(c1cccc2c(I)cccc12)N1CCCNCC1,inactive
